Assay outcomes as filed in PubChem.
HIV TAR-Tat = HIV-1 TAR-Tat binding disruption; HIV-1 TAR RNA, Tat peptide displacement FRET; stronger effect = higher value; AID 1259389; z-score (no concentration beside the values); 0.6% of 100,000 active; active = z-score of 3 or more in at least 2 runs
CDC25B CDK2 inh = human CDC25B-CDK2/CyclinA binding inhibition. P30305+P24941. HTRF CDC25B-CDK2/CyclinA binding, anti-His/anti-Flag; stronger effect = higher value. z-score (test concentration not listed). 0.72% of 94,000 active. AID 1259370; in the data active = z-score above about 3.2
An asterisk follows results filed as active; x = no result given. Sampled rows, rich in hits. Any-hit rate of the full collection: about 0.86%.

SMILES	HIV TAR-Tat	CDC25B CDK2 inh
Cc1ccc([C@@H]2Nc3c(F)cccc3[C@@H]3C=CC[C@@H]32)cc1	x	-1.8
Cc1cc(NC(=O)c2cc3c(=O)n4cccc(C)c4nc3n2C)ccc1Br	-2.2	x
CC(=O)Oc1cc2c(C(=O)N3CCCC3)c(C)oc2c2ccccc12	0.43	3.9
O=C(CSc1nccn1C1CCCC1)Nc1ccccc1	0.01	x
COc1cc(C2CC(=O)N3CN(Cc4ccco4)CSC3=C2C#N)ccc1OCc1ccccc1 (configuration not stated)	-1.2	-0.88
Cc1ccc2[nH]c(=O)c(-c3noc(-c4ccco4)n3)cc2c1	28*	10*
Cc1cc(Cl)ccc1OCc1cc(=O)n2nc(-c3ccco3)sc2n1	13*	1.4
O=C(NC1CC1)c1ccc2cccc(O)c2n1	1.7	x
Fc1ccc(NC(=S)Nc2ccc3cn[nH]c3c2)cc1	x	20*
Cn1nnnc1SCCCNCc1ccc(OCc2ccccc2)cc1	1.3	-0.06
CCOc1cc(C2CC(=O)Nc3nc(SC)[nH]c(=O)c32)ccc1O (configuration not stated)	1.8	-2.5
O=C1c2ccccc2C(=O)c2c1ccc(C(=O)O)c2[N+](=O)[O-]	x	-0.12
Cc1nc2c(C)cccn2c(=O)c1Cc1nnc(SCC(=O)Nc2ccc(C(C)C)cc2)n1C	-0.62	-0.42
Cc1cc(C)nc(Nc2nc(-c3ccc(O)c(O)c3)cs2)n1	29*	1.1
Cc1sc2ncn(CC(=O)N3CCCCC3C)c(=O)c2c1S(=O)(=O)N1CCN(C)CC1 (configuration not stated)	x	17*
Cc1cc2c(cc3n2CC(C)(C(=O)NC2CCCCC2)N(C(C)C)C3=O)o1 (configuration not stated)	7.2*	x
COc1ccc(C2CC(=O)N3CN(c4ccc(OC)cc4OC)CSC3=C2C#N)c(OC)c1 (configuration not stated)	-1.7	5.7
O=c1cc(CSc2nnc(-c3cccs3)o2)nc2sc(C3CCCCC3)nn12	0.32	-2
CC1CCCN(c2ncnc3c2cnn3-c2cccc(Cl)c2)C1 (configuration not stated)	2.3	x
O=S(=O)(Nc1ccc2c(c1)N(S(=O)(=O)c1ccc(F)cc1)CCC2)c1ccccc1Cl	1.5	x
O=C1c2cccnc2C(=O)N1Cc1ccc(F)cc1S(=O)(=O)N1CCCC1	-0.77	x
NNC(=O)Cc1csc(-c2cccc(-n3cccc3)c2)n1	x	17*
Cc1ccc(S(=O)(=O)NCCCc2ccccc2)c2nsnc12	0.82	-2.2
C=CCOc1ccc(CNc2ccc3[nH]c(=O)[nH]c3c2)cc1OC	-0.17	1.2
Cc1ccccc1-c1nnc(SCC(=O)c2ccccc2)o1	1.7	-0.55
SMILES	HIV TAR-Tat	CDC25B CDK2 inh
CCCCCCSC1=C(C#N)C(c2ccc(F)cc2)CC(=O)N1 (configuration not stated)	1.4	-1.9
CCCCNC(=O)c1cc2c(=O)n3ccccc3nc2n1C	5*	x
COc1cccc(C2CC(=O)N3CN(C4CCCCC4)CSC3=C2C#N)c1OC (configuration not stated)	-0.67	6.2*
CC12OC(C(Br)C1Br)C1C(=O)OC(=O)C12 (configuration not stated)	x	6.1*
O=C(Cc1cccs1)Nc1ccc2[nH]c(=O)[nH]c2c1	1.2	x
COc1cc(-c2nc3ccccn3c2Nc2ccc3c(c2)OCCO3)ccc1O	0.91	-2.5
CN(C)CCNc1cc(N2CCOCC2)c2noc3c2c1C(=O)c1ccccc1-3	-1.4	-2
Cc1cccnc1NC(=O)Nc1ccc2c(c1)N(C)C(=O)CS2	-1.5	5.7
Cc1ccc(-c2cc3c4c(C)n(Cc5ccc6c(c5)OCO6)c(C)c4c(C)nn3c2)o1	35*	23*
O=C(O)c1cc(-c2ccco2)nc2ccccc12	24*	x
O=S(=O)(Nc1ccc(F)c(Cl)c1)c1ccc(N2CCCCS2(=O)=O)cc1	1.6	x
O=C(Nc1sc2c(c1C(=O)NCc1ccco1)CCCC2)c1csnn1	0.46	0.49
CC1CCN(c2cc(NCc3ccco3)c3c4c(onc24)-c2ccccc2C3=O)CC1	0.48	-0.66
COc1cc(NC(=O)C(C)CS(=O)(=O)c2ccc3c(c2)NC(=O)C(C)S3)cc(OC)c1 (configuration not stated)	15*	x
CCOC(=O)c1cccc(C(=O)Nc2cccc(F)c2)n1	x	-1.1
O=C(CSc1ncnc2c1sc1cccc(F)c12)NCc1ccco1	0.27	x
CCCCN(CC)S(=O)(=O)c1cc(-c2onc(C)c2C)ccc1OC	-0.52	x
